The supplement of paper PMC10849652
Targets with a hit are over-represented here; the source holds about 8,800 in all. About 0.5% of all pairs of compound and target were hits.

Key:
Experiment in all cases: log2 fold change, soluble protein after heating vs DMSO (PISA); higher = thermal stabilisation; K562 lysate, 10 uM; active = over 0.2 and 3.5 SD of the protein, either way, in both replicates (recomputed)
[1] = compound: C1=CC=C(C=C1)[C@H](COC2=CC3=C(C=C2)NC(=O)N3)NC(=O)C4=CC=CN(C4=O)CC5=CC(=C(C=C5)F)F
Procedure, shortened: (§1)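 Log-two fold change in thermal stability relative to solvent controls is reported from duplicates. For each sample, crude K562 extract from dounce-homogenised pellets in PBS pH 7.4 with 1 mM MgCl2, at 1 mg/mL protein, was treated with 10 μM compound for 30 min. Aliquots heated for 3 min across 48°C-58°C were pooled, brought to 0.5% NP-40 at 4°C and cleared at 21,000xg for 90 min. The supernatant was quantified by TMTpro 16plex LC-MS/MS with channel sums equalised.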

[2] = compound: CC1=C(SC2=C1C(=N[C@H](C3=NN=C(N32)C)CC(=O)N)C4=CC=C(C=C4)Cl)C
Procedure, shortened: as §1

[3] = compound: CC1=C2C(=CC=C1)N=C(N(C2=O)C3=CC=CC=C3C)CN4C=NC5=C(N=CN=C54)N
Procedure, shortened: as §1

[4] = compound: Cc1sc2c(c1C)C(c1ccc(Cl)cc1)=N[C@@H](CC(=O)OC(C)(C)C)c1nnc(C)n1-2
Procedure, shortened: as §1

[5] = compound: c1ccc([C@@H]2C[C@H]2NC2CCNCC2)cc1
Procedure, shortened: as §1

Measured: log2 fold change

BMS1 (UniProt Q14692)
inactive: [1] 0.047 | [2] -0.036 | [3] 0.027 | [4] 0.013 | [5] -0.029

ATP13A1 (UniProt Q9HD20)
inactive: [1] 0.006 | [2] -0.001 | [3] 0.079 | [4] 0.064 | [5] 0.03

BUD23 isoform 3 (UniProt O43709)
inactive: [1] 0.076 | [2] 0.03 | [3] 0.021 | [4] 0 | [5] -0.154

CAPNS1 (UniProt P04632)
UniProt P04632, sequence (P04632 whole entry, looked up): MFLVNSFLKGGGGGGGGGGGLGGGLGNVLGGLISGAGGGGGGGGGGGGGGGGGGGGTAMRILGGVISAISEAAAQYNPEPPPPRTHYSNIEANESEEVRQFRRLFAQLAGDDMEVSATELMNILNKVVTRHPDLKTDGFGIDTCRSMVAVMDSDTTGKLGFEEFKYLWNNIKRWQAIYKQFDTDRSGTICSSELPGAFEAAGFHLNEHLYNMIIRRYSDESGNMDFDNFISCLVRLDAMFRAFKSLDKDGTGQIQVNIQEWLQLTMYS
inactive: [1] 0 | [2] -0.041 | [3] -0.067 | [4] 0.057 | [5] -0.014

CDC16 (UniProt Q13042)
inactive: [1] -0.038 | [2] 0.027 | [3] 0.025 | [4] 0.03 | [5] 0.021

CHCHD2 (UniProt Q9Y6H1)
inactive: [1] -0.123 | [2] -0.043 | [3] -0.015 | [4] 0.062 | [5] -0.01

CAMK2B (UniProt Q13554)
UniProt Q13554, sequence (Q13554 whole entry, looked up): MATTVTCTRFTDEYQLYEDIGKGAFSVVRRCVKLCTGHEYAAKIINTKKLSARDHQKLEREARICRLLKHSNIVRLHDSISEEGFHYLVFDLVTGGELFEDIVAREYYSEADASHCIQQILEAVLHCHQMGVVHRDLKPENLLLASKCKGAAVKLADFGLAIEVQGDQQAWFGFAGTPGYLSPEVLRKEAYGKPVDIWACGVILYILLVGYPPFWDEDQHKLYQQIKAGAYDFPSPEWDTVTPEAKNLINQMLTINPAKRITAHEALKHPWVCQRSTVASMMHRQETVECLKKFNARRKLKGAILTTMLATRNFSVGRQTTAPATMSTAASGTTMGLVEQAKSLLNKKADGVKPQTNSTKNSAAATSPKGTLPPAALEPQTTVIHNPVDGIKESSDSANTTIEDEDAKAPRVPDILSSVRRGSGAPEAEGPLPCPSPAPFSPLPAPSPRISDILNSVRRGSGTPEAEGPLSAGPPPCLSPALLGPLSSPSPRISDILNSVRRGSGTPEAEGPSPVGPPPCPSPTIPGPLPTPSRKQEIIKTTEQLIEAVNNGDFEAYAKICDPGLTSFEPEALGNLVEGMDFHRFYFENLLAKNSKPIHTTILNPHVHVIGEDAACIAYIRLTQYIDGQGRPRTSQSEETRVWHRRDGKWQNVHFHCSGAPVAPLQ
inactive: [1] 0.036 | [2] -0.052 | [3] -0.032 | [4] -0.056 | [5] -0.091

CCDC85B (UniProt Q15834)
UniProt Q15834, sequence (Q15834 whole entry, looked up): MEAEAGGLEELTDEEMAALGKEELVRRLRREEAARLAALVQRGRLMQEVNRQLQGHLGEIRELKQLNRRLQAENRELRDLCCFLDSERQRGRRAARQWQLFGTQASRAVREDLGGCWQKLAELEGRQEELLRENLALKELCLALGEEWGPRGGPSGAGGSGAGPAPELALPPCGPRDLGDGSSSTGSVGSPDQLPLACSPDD
inactive: [1] -0.033 | [2] -0.132 | [3] 0.08 | [4] -0.04 | [5] -0.034

CES2 isoform 4 (UniProt O00748)
inactive: [1] 0.129 | [2] 0.159 | [3] -0.089 | [4] 0.093 | [5] -0.07

C2CD5 isoform 3 (UniProt Q86YS7)
inactive: [1] 0.015 | [2] 0.059 | [3] 0.014 | [4] -0.009 | [5] -0.169

ATP11A (UniProt P98196)
UniProt P98196, sequence (P98196 whole entry, looked up): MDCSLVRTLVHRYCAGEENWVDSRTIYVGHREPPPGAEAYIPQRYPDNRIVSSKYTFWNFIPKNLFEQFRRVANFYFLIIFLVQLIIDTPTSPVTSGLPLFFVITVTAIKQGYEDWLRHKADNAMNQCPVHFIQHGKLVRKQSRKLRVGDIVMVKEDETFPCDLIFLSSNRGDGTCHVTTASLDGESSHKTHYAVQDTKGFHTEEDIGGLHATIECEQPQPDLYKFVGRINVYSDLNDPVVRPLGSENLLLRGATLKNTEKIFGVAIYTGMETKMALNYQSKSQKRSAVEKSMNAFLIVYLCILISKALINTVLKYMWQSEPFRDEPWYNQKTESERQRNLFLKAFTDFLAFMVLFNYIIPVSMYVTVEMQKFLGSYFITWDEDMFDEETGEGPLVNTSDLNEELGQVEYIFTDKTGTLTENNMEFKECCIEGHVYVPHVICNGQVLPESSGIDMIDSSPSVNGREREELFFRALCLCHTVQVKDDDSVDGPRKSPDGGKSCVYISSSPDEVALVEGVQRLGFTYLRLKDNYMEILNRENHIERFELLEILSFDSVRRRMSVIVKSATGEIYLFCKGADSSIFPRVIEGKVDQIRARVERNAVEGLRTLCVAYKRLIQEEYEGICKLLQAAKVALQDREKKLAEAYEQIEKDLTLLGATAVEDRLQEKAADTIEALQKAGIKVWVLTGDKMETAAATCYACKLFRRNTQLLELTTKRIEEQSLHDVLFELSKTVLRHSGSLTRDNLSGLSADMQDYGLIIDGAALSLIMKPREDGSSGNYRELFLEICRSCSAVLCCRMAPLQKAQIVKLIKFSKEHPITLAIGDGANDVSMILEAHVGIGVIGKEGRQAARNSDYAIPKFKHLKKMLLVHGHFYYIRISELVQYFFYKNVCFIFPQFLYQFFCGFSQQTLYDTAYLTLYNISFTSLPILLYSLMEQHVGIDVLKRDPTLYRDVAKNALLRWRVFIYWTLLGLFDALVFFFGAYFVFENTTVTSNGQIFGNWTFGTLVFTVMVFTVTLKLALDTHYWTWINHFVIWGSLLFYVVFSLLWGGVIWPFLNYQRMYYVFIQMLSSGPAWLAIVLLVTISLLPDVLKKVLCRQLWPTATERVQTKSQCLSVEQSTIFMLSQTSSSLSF
inactive: [1] 0.04 | [2] -0.014 | [3] -0.004 | [4] 0.005 | [5] -0.026

CBFA2T3 (UniProt O75081)
inactive: [1] -0.029 | [2] -0.01 | [3] 0.058 | [4] 0.009 | [5] 0.019

CCNB2 (UniProt O95067)
inactive: [1] -0.005 | [2] 0.026 | [3] 0.047 | [4] 0.048 | [5] 0.033

CCNH (UniProt P51946)
inactive: [1] -0.028 | [2] -0.004 | [3] 0.022 | [4] -0.039 | [5] -0.01

C5orf51 (UniProt A6NDU8)
UniProt A6NDU8, sequence (A6NDU8 whole entry, looked up): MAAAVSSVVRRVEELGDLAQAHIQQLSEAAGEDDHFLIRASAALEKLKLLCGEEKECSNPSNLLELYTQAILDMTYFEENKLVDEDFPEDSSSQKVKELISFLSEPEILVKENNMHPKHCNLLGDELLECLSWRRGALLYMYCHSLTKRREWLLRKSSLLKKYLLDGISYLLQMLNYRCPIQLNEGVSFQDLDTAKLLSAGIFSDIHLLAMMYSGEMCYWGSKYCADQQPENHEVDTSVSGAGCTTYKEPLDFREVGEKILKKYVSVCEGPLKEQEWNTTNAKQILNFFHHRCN
inactive: [1] -0.047 | [2] -0.023 | [3] 0.001 | [4] -0.026 | [5] 0.092

C3orf33 (UniProt Q6P1S2)
inactive: [1] 0.074 | [2] 0.143 | [3] -0.386 | [4] -0.03 | [5] -0.226

CHD4 isoform 2 (UniProt Q14839)
UniProt Q14839, sequence (Q14839 whole entry, looked up): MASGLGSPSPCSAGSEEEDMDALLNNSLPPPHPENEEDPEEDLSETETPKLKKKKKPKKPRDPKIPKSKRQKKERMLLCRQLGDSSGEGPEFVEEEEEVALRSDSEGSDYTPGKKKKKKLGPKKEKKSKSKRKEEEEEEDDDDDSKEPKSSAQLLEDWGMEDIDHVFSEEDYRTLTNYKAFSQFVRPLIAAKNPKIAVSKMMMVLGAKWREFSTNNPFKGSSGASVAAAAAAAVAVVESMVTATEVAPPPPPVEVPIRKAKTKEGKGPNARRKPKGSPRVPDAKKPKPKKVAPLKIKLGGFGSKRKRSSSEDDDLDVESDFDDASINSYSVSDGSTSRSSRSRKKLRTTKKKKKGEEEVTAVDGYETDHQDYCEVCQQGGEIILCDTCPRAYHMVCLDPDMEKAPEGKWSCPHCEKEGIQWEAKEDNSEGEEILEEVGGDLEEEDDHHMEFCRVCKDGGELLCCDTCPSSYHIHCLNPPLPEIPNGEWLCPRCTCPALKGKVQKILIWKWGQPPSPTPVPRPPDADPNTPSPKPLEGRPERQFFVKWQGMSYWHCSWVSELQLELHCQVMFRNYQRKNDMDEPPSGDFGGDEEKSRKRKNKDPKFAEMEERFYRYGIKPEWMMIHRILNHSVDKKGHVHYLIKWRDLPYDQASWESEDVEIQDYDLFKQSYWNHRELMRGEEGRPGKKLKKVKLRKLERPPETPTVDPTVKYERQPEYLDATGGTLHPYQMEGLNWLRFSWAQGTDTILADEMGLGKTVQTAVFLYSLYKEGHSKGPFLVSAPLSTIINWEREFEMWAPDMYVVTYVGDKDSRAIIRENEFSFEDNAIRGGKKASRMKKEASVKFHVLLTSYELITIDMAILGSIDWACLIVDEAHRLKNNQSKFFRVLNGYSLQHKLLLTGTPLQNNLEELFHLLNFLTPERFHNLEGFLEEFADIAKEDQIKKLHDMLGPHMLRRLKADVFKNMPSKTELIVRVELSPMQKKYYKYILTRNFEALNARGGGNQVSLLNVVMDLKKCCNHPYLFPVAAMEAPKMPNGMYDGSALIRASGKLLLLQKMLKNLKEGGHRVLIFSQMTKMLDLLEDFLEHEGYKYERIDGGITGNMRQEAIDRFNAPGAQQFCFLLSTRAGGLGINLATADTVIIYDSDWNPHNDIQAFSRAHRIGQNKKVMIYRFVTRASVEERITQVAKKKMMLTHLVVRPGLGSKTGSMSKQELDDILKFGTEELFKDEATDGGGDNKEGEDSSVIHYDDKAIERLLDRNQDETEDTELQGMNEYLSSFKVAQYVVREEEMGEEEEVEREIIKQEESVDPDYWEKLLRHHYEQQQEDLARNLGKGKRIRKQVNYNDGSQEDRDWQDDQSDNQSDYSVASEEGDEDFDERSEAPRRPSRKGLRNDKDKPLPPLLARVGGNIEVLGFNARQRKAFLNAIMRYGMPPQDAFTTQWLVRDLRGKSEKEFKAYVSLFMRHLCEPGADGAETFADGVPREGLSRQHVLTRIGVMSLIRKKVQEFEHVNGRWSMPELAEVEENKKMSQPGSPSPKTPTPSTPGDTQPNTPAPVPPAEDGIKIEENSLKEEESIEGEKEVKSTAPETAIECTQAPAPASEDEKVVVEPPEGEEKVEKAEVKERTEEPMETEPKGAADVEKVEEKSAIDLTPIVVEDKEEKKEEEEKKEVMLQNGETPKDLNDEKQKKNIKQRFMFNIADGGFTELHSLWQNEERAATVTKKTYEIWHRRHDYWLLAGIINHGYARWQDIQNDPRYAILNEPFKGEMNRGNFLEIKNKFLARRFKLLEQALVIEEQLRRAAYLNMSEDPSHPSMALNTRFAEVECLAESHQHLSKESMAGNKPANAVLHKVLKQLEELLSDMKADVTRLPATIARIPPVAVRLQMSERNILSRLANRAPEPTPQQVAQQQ
inactive: [1] 0 | [2] 0.003 | [3] 0.029 | [4] 0.021 | [5] 0.009

CARHSP1 (UniProt Q9Y2V2)
UniProt Q9Y2V2, sequence (Q9Y2V2 whole entry, looked up): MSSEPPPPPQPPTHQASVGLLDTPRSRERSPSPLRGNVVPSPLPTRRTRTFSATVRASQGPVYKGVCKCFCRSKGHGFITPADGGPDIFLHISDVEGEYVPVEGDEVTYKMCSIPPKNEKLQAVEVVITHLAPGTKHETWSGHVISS
inactive: [1] -0.031 | [2] 0.027 | [3] 0.019 | [4] -0.053 | [5] 0.005

ATXN2 (UniProt F8WB05)
inactive: [1] -0.17 | [2] 0.212 | [3] 0.146 | [4] 0.004 | [5] 0.022

BPHL (UniProt Q86WA6)
inactive: [1] 0.284 | [2] 0.038 | [3] -0.028 | [4] 0.158 | [5] 0.014

ATR (UniProt Q13535)
inactive: [1] -0.061 | [2] -0.036 | [3] -0.04 | [4] 0.003 | [5] -0.095

CCNA2 (UniProt P20248)
inactive: [1] 0.013 | [2] -0.006 | [3] -0.003 | [4] -0.021 | [5] -0.068

CARNMT1 (UniProt Q8N4J0)
UniProt Q8N4J0, sequence (Q8N4J0 whole entry, looked up): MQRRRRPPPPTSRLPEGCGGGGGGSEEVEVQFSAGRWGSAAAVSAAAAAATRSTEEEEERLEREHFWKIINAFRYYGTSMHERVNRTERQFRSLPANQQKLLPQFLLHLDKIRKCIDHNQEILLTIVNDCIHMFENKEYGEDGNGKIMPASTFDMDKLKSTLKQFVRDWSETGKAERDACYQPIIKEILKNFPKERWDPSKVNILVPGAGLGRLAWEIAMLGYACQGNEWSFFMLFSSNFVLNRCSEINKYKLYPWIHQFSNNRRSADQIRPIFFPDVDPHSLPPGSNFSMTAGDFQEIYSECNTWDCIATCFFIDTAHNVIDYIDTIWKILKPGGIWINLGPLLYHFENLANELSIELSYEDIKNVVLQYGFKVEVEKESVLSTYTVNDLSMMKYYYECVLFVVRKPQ
inactive: [1] 0.032 | [2] -0.003 | [3] 0.072 | [4] -0.039 | [5] -0.174

CDK5RAP2 (UniProt Q96SN8)
inactive: [1] 0.018 | [2] 0.038 | [3] 0.041 | [4] -0.026 | [5] 0.072
